Reference: PubChem BioAssay AID588352 (The Scripps Research Institute Molecular Screening Center, 2011)
Among all 360,000 compounds or so, about 620 (0.17%) were called active. The sample holds actives, similar compounds and a random draw of the others, so the mix is not that of the screen.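 Rule for the calls: active = inhibition above a per-campaign cutoff, the mean of all compounds plus 3 SD (cut at about 60% in these data); inactive = the rest.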

Each compound was assayed against Nuclear receptor coactivator 3 (Homo sapiens) (UniProt Q9Y6Q9) (assay: NCOA3 GAL4-fusion reporter inhibition – cell-based, luminescence, primary screen (AID 588352;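 note: 0% = DMSO-treated cells and 100% = gossypol-treated cells at 36 µM; higher means less SRC3-driven luciferase light from the GAL4 reporter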)). Conditions: HEK293 GAL4-SRC3 luciferase reporter, at 3.6 µM, active compounds read high.
Sequence of Nuclear receptor coactivator 3 (Homo sapiens) (Q9Y6Q9 whole entry, looked up, the tested form may be a part): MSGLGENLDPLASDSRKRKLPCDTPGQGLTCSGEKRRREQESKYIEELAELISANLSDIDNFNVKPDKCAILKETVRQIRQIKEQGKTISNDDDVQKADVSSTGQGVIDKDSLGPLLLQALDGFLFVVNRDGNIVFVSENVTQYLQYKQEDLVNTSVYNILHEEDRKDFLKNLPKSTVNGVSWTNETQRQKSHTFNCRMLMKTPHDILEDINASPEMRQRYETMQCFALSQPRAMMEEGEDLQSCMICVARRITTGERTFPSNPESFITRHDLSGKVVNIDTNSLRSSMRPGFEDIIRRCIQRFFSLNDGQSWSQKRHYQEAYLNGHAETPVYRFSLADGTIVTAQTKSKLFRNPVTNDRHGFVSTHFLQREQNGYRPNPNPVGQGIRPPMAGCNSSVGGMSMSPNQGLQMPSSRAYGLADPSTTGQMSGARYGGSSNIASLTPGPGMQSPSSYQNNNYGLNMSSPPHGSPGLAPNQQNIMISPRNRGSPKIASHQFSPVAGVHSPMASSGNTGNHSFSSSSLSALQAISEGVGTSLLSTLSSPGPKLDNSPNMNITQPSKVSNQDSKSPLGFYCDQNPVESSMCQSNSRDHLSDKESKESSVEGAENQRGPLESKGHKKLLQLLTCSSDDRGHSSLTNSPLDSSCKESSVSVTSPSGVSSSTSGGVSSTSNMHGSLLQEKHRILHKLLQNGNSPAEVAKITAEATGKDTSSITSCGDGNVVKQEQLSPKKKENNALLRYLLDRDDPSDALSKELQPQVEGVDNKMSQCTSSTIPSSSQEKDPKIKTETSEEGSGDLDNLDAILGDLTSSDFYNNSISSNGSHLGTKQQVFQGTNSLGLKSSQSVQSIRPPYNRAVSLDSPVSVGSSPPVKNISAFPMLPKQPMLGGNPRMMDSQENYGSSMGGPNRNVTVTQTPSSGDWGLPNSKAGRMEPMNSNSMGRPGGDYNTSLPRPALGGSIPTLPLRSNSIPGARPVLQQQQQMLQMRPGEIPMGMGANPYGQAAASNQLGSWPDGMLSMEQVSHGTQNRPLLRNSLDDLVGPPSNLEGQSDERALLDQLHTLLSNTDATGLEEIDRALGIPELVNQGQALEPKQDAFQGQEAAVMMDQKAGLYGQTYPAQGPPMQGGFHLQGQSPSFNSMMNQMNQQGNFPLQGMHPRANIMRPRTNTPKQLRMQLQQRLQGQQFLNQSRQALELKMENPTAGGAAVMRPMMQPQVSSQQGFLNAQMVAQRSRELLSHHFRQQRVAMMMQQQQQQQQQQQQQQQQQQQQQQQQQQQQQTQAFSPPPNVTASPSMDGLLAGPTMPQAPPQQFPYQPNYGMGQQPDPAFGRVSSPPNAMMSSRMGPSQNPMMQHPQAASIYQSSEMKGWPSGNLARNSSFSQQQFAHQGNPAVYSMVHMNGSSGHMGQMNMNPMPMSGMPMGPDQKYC

inhibition, inactive:
Cc1nc2c(ncn2-c2ccccc2)c(=O)n1NC(=O)CN1CCCC1 6.67%
N#C/C(=C(\O)CCl)c1nnc2n1CCCCC2 9.47%
CCc1ccc(Oc2nc([N+](=O)[O-])nn2C)cc1 12.1%
Cc1cccc(-[n+]2c(-c3cccc(Br)c3)[nH]c3nc4ccccc4nc32)c1 18.1%
Cc1cccc(-n2c(Cc3cc(=O)[nH]c(=O)[nH]3)nnc2SC(C)C)c1 1.68%
CC(C)[C@@H](C(=O)OCC(=O)c1ccc2c(c1)NC(=O)CO2)N1C(=O)c2ccccc2C1=O -6.83%
CC(C)OC(=O)c1cc(NC(=O)C2C3CCC(O3)C2C(=O)O)cc(C(=O)OC(C)C)c1 (centres undefined) 6.46%
COC(=O)CN1C(=O)[C@H]2[C@@H](C3CC3)N3C(=O)CN(Cc4ccc(-c5ccccc5)cc4)C(=O)[C@@]3(Cc3ccccc3)[C@H]2C1=O 9.14%
O=C(CN1CCN(c2ncccn2)CC1)Nc1ccccc1C(F)(F)F 17.7%
C[C@H](C(=O)CC(=O)OC(C)(C)C)[C@H](O)c1ccc(C(F)(F)F)cc1 4.25%
CCN(CC(=O)Nc1c(F)cccc1F)C(=O)CN1c2cccc3cccc(c23)S1(=O)=O -23.2%
O=S(=O)(Nc1n[nH]c(C(F)(F)F)n1)c1ccccc1 6.01%
CCCOc1ccc(Cc2c(O)nc(N)[nH]c2=O)cc1C 1.06%
CCC(NC(=O)C1CCCC1)c1ccc(C)cc1 (centres undefined) -5.79%
CCn1c(/C=N/NC(=O)c2ccc(OC)cc2)nc2ccccc21 15.7%
O=S(=O)(c1cccc(-c2cn3ccccc3n2)c1)N1CCCC1 11.7%
Cc1c(CN2CCC(n3nccc3NC(=O)CCc3ccccc3)CC2)cnn1C 23.5%
CSc1cc(C)n(-c2ccccc2C)c(=S)c1C(C)=O -24.7%
Cc1cc(=O)oc2c(C(=O)c3ccccc3)c(OCC(N)=O)ccc12 14.2%
CC1(C(=O)NS(=O)(=O)c2ccc(C#N)cc2)CCN1C(=O)c1ccc(C2CCCCC2)cc1 (centres undefined) 8.43%
C=CCOC(=O)C1=C[C@@H](c2ccc3c(c2)OCO3)C[C@@H](OCCCCO)O1 -13.9%
COc1ccc(N(C(=O)c2snc(C(N)=O)c2N)C(C(=O)NC2CCCC2)c2ccco2)cc1OC (centres undefined) -3.31%
Cc1nn(CC(=O)NC2CCCCC2)c(=O)c2cccn12 -10.9%
CC(CO)N1CCS(=O)(=O)CC1 (centres undefined) 19.6%
